# Measured values as given in the supplement of paper PMC8728848.
# About 410 targets per protein were measured; listed, in parts, are those with the strongest signals and a random draw of the rest.
# Tests used:
# Assay in all cases: glycan array binding signal (z-score within array); higher = stronger binding
# Details in all cases: glycan notation: IUPAC condensed, linker removed
# [1] = biological target: Gal(b1-4)GlcNAc(b1-3)Gal(b1-4)GlcNAc(b1-3)[Gal(b1-4)GlcNAc(b1-3)Gal(b1-4)GlcNAc(b1-6)]GalNAc
# Outline: (§1)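 Arrays were curated from the Consortium for Functional Glycomics database, 3228 in total, and kept only where the protein sequence was available. Binding is expressed as a within-array Z-score. This score was averaged across arrays of the same protein sequence at different concentrations or buffers and across linkers, and negative values can be read as non-binding.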
# [2] = biological target: Gal(b1-4)GlcNAc(b1-3)GalNAc
# Outline: as §1
# Gal3S(b1-4)Glc6S = biological target: Gal3S(b1-4)Glc6S
# Outline: as §1
# [3] = biological target: Gal3S(b1-4)[Fuc(a1-3)]Glc
# Outline: as §1
# Gal4S(b1-4)GlcNAc = biological target: Gal4S(b1-4)GlcNAc
# Outline: as §1
# Gal6S(b1-4)GlcNAc = biological target: Gal6S(b1-4)GlcNAc
# Outline: as §1
# [4] = biological target: GalNAc(b1-3)Gal(a1-6)Gal(b1-4)Glc
# Outline: as §1
# GalNAc(b1-4)GlcNAc6S = biological target: GalNAc(b1-4)GlcNAc6S
# Outline: as §1
# GalNAc6S(b1-4)GlcNAc = biological target: GalNAc6S(b1-4)GlcNAc
# Outline: as §1
# Glc(a1-4)Glc = biological target: Glc(a1-4)Glc
# Outline: as §1
# Glc(b1-4)Glc = biological target: Glc(b1-4)Glc
# Outline: as §1
# [5] = biological target: GlcNAc(b1-3)Gal(b1-4)GlcNAc(b1-3)Gal(b1-4)GlcNAc(b1-3)Gal(b1-4)GlcNAc(b1-2)Man(a1-3)[GlcNAc(b1-3)Gal(b1-4)GlcNAc(b1-3)Gal(b1-4)GlcNAc(b1-3)Gal(b1-4)GlcNAc(b1-2)Man(a1-6)]Man(b1-4)GlcNAc(b1-4)[Fuc(a1-6)]GlcNAc
# Outline: as §1
# GlcNAc(b1-4)GlcNAc = biological target: GlcNAc(b1-4)GlcNAc
# Outline: as §1
# Kdn(a2-3)Gal(b1-3)GlcNAc = biological target: Kdn(a2-3)Gal(b1-3)GlcNAc
# Outline: as §1
# [6] = biological target: Man(a1-2)Man(a1-3)[Man(a1-2)Man(a1-6)]Man(a1-6)[Man(a1-2)Man(a1-2)Man(a1-3)]Man(b1-4)GlcNAc(b1-4)GlcNAc
# Outline: as §1
# [7] = biological target: Man(a1-3)[Man(a1-6)]Man(b1-4)GlcNAc(b1-4)[Fuc(a1-6)]GlcNAc
# Outline: as §1
# [8] = biological target: Neu5Ac(a2-3)Gal(b1-3)]Neu5Ac(a2-3)Gal(b1-4)]GlcNAc
# Outline: as §1
# [9] = biological target: Neu5Ac(a2-3)Gal(b1-4)GlcNAc(b1-3)Gal(b1-4)GlcNAc(b1-3)Gal(b1-4)GlcNAc(b1-2)Man(a1-3)[Neu5Ac(a2-3)Gal(b1-4)GlcNAc(b1-3)Gal(b1-4)GlcNAc(b1-3)Gal(b1-4)GlcNAc(b1-2)Man(a1-6)]GalNAc
# Outline: as §1
# [10] = biological target: Neu5Ac(a2-3)Gal(b1-4)GlcNAc(b1-3)GalNAc
# Outline: as §1
# [11] = biological target: Neu5Ac(a2-3)Gal(b1-4)[Fuc(a1-3)]GlcNAc(b1-3)GalNAc
# Outline: as §1
# [12] = biological target: Neu5Ac(a2-6)Gal(b1-3)GlcNAc(b1-3)[Gal(b1-4)GlcNAc(b1-6)]Gal(b1-4)Glc
# Outline: as §1
# [13] = biological target: Neu5Ac(a2-6)Gal(b1-4)GlcNAc(b1-2)Man(a1-3)[GlcNAc(b1-2)Man(b1-4)GlcNAc(b1-2)Man(a1-6)]Man(b1-4)GlcNAc(b1-4)GlcNAc
# Outline: as §1
# [14] = biological target: Neu5Ac(a2-6)Gal(b1-4)GlcNAc(b1-2)Man(a1-3)[GlcNAc(b1-4)][Neu5Ac(a2-6)Gal(b1-4)GlcNAc(b1-2)Man(a1-6)]Man(b1-4)GlcNAc(b1-4)GlcNAc
# Outline: as §1
# [15] = biological target: Neu5Ac(a2-6)Gal(b1-4)GlcNAc(b1-6)[Gal(b1-3)]GalNAc
# Outline: as §1
# [16] = biological target: Neu5Ac(a2-6)GalNAc(b1-4)GlcNAc6S
# Outline: as §1
# [17] = biological target: Neu5Ac(a2-8)Neu5Ac(a2-3)Gal(b1-4)GlcNAc
# Outline: as §1
# [18] = biological target: Neu5Ac(a2-8)Neu5Gc(a2-3)Gal(b1-4)GlcNAc
# Outline: as §1
binder,measurement,setting,value
"LlpA1 (Pseudomonas fluorescens), Q4KHC3 (protein) MGSSHHHHHHSSGLVPRGSHMAWIRYDFTDNGSSVLPARYYMAPNQYLQSPNKRFKLLFQADGNLALYDGAQLAWVADQNTPFTNVSKGNKKDPMMVFMNYGFVLDDPLRGRIWSTTPSDPTMGSREDASLRAFTQVQDDGNIVTVDTIPHWYAPNGRVFTPAVGAAMIIGGTTELVPGQFYSAGEHSLVFQGDGNLVVYGPNSSVIWATYTQNKGGVRCVMQEDGNLVIYAANNGVVWQSGTGGHPGATIRLQANGSFTIVTERPVWARFGYTPTIKPPRVFYPDHKWKTGSYTWNNVF",glycan array binding signal (z-score),[1],2.36
same,glycan array binding signal (z-score),[2],-0.927
same,glycan array binding signal (z-score),Gal3S(b1-4)Glc6S,-0.494
same,glycan array binding signal (z-score),[3],-0.518
same,glycan array binding signal (z-score),Gal4S(b1-4)GlcNAc,0.315
same,glycan array binding signal (z-score),Gal6S(b1-4)GlcNAc,0.079
same,glycan array binding signal (z-score),[4],0.158
same,glycan array binding signal (z-score),GalNAc(b1-4)GlcNAc6S,1.64
same,glycan array binding signal (z-score),GalNAc6S(b1-4)GlcNAc,1.35
same,glycan array binding signal (z-score),Glc(a1-4)Glc,0.211
same,glycan array binding signal (z-score),Glc(b1-4)Glc,-1.02
same,glycan array binding signal (z-score),[5],1.27
same,glycan array binding signal (z-score),GlcNAc(b1-4)GlcNAc,0.141
same,glycan array binding signal (z-score),Kdn(a2-3)Gal(b1-3)GlcNAc,-0.948
same,glycan array binding signal (z-score),[6],0.448
same,glycan array binding signal (z-score),[7],-0.367
same,glycan array binding signal (z-score),[8],0.082
same,glycan array binding signal (z-score),[9],2.75
same,glycan array binding signal (z-score),[10],-0.31
same,glycan array binding signal (z-score),[11],0.206
same,glycan array binding signal (z-score),[12],-0.201
same,glycan array binding signal (z-score),[13],2.45
same,glycan array binding signal (z-score),[14],-0.209
same,glycan array binding signal (z-score),[15],0.228
same,glycan array binding signal (z-score),[16],-0.028
same,glycan array binding signal (z-score),[17],-0.552
same,glycan array binding signal (z-score),[18],8.89
